Laboratory results published in PubChem BioAssay (NCATS).
Records with an inconclusive call do not appear. Activity calls are given as the source filed them. Unless noted, the call rests on the fitted dose curve; in most records, active means well fitted curve in the direction sought with a large enough effect; inconclusive means small, poorly fitted or top-dose-only effect, or another doubt; inactive means no such curve, though single readings can be large; an effect the other way counts as inactive or inconclusive.

What was measured:
[1] = qHTS to identify inhibitors of the type 1 interferon - major histocompatibility complex class I in skeletal muscle: primary screen against the NCATS Pharmaceutical Collection (AID 1347407); conditions: human skeletal muscle cells, IFN-b-induced MHC-I HiBiT luminescence, 24 h; series mostly up to 45.9 µM;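 further: luminescence of HiBiT knocked into endogenous HLA-B as interferon-induced MHC class I level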
Outline: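 A qHTS format is used: 8-point, 1:5 compound series with 46 uM top final concentration, applied alongside 4 ng/ml IFN-beta to HLA-B*08:01-HiBiT knock-in myoblasts. Luminescence is measured after 24 h treatment.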

[2] = qHTS for inhibitors of adenylyl cyclases using a fission yeast platform: a pilot screen against the NCATS LOPAC library (AID 1347410); conditions: S. pombe CHP2027, fbp1-GFP fluorescence, 18 h; series mostly up to 57.5 µM
Outline: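 Inhibition of GNAS-stimulated AC9 activity in S. pombe was inferred from derepression of a PKA-repressed fbp1-GFP reporter, measured as cytometric fluorescence after 18 h at 30C with compounds at up to 57 µM.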

[3] = qHTS to identify inhibitors of the type 1 interferon - major histocompatibility complex class I in skeletal muscle: primary screen against the NCATS Mechanism Interrogation Plate v5.0 (MIPE) Libary (AID 1347411); conditions: iHSKM cells + IFN-b, HiBiT-tagged MHC-I luminescence, 24 h; series mostly up to 45.8 µM; further: nearly all actives have a fitted effect of over 65% in size
Outline: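 Luminescence from CRISPR HiBit-tagged endogenous HLA-B in human myoblasts reported MHC class I level after 24 h of IFN-beta (4 ng/ml) plus compound. Compounds ran as 11-point 1:3 series, top 46 uM final.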

[4] = target: Protein phosphatase 1D (Homo sapiens) (UniProt O15297); test: RapidFire Mass Spectrometry qHTS Assay for Modulators of WT P53-Induced Phosphatase 1 (WIP1) (AID 1347424); conditions: WIP1 dephosphorylation of phosphopeptide, RapidFire MS; series mostly up to 63 µM;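 further: amount of dephosphorylated VEPPL-S-QETFS peptide product formed by WIP1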
Outline: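 Mass-spectrometric measurement of dephosphorylated peptide after a 5 min room-temperature reaction of 10 nM WIP1 with 2 uM phosphopeptide, following 1 h compound preincubation in 30 mM MgCl2 buffer.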

[5] = target: Protein phosphatase 1D (Homo sapiens) (UniProt O15297); test: Rhodamine-PBP qHTS Assay for Modulators of WT P53-Induced Phosphatase 1 (WIP1) (AID 1347425); conditions: recombinant WIP1, Rhodamine-PBP phosphate fluorescence, real-time; series mostly up to 57.5 µM
Outline: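 The read-out is the change in Rhodamine-PBP fluorescence (f1 - f0, ex 525/em 598 nm) as Pi is released, read each minute for 11 min. Final reaction: 5 nM WIP1, 10 uM phosphopeptide VEPPL-pS-QETFS, 10 uM Rh-PBP, 50 mM Tris-HCl pH 7.5, 30 mM MgCl2. Compound was preincubated with enzyme for 1 hour at room temperature.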

[6] = Validation qHTS assay for inhibitors of Activation Induced Cytidine Deaminase (AID): UDG Counterscreen signal (AID 1347427); conditions: biochemical UDG counterscreen, fluorescence signal; series mostly up to 115 µM
Outline: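 Fluorescence at 560 nm excitation, 665 nm emission reports UDG signal after 250 mM NaOH (2x) addition and 30 min. Enzymes (AID 1 uM, UDG 2 U/mL, at 4/3x) preincubated 10 min with compound, then 4 h with 4x 250 nM DJC20/DJC23 substrate at room temperature.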

[7] = target: Single-stranded DNA cytosine deaminase (Homo sapiens) (UniProt Q9GZX7); test: Validation qHTS assay for inhibitors of Activation Induced Cytidine Deaminase (AID): AID signal (AID 1347429); conditions: Recombinant AID, FRET ssDNA deamination with UDG, fluorescence; series mostly up to 115 µM
Outline: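 Compounds (final up to 114 uM) preincubated with AID plus UDG; 250 nM DJC20/DJC23 substrate mix (4x stock) added, 4 hr at room temperature, then NaOH, 30 min. Read 1 fluorescence at 540 nm excitation, 590 nm emission.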

[8] = Primary qHTS for inhibitors of SARS-S pseudo-typed particle cell entry (AID 1479145; calls by dose curve; further: nearly all actives have a fitted effect of over 45% in size); conditions: SARS-S pseudotyped particle cell entry, luciferase reporter; series mostly up to 57.1 µM
[9] = Primary qHTS for Huh7 cytotoxicity: counterscreen for inhibitors of MERS-S pseudotyped particle cell entry (AID 1479147; calls by dose curve); conditions: cell viability read-out; series mostly up to 57.1 µM
[10] = Primary qHTS for inhibitors of MERS-S pseudo-typed particle cell entry (AID 1479149; calls by dose curve; further: nearly all actives have a fitted effect of over 60% in size); conditions: MERS-S pseudotyped particle entry, luciferase; series mostly up to 57.1 µM
[11] = Primary qHTS for Vero E6 cytotoxicity: counterscreen for inhibitors of SARS-S pseudo-typed particle cell entry (AID 1479150; calls by dose curve); conditions: cell viability; series mostly up to 57.1 µM
[12] = target: Calcium and integrin-binding protein 1 (Homo sapiens) (UniProt Q99828); test: Validation qHTS for Identification of Calcium Integrin Binding protein 1 (CIB1) Competitor (AID 1508618); conditions: CIB1-GST / FITC-alphaIIb peptide fluorescence polarization; series mostly up to 114 µM
Outline: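 CIB1-GST (1 uM final) incubated 15 min at room temperature with compounds (up to 114 uM), then FITC-labelled alphaIIb peptide (100 nM) added. FP read (Ex 480/Em 540) after 15 min, pH 7.4 buffer containing 5 mM CaCl2.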

[13] = target: Calcium and integrin-binding protein 1 (Homo sapiens) (UniProt Q99828); test: Primary qHTS for Identification of Calcium Integrin Binding Protein 1 (CIB1) Competitor (AID 1508620); conditions: CIB1-GST / FITC-alphaIIb peptide fluorescence polarization; series mostly up to 114 µM;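 further: GST tagged CIB1 binding a fluorescein labelled alphaIIb integrin peptide tracer; top concentration of the series differs between compounds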
Outline: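 Fluorescence polarization competition: CIB1-GST (1 uM final) preincubated with compound 15 min at room temperature, then FITC-labeled alphaIIb peptide (100 nM final) added for another 15 min. Polarization read at Ex 480/Em 540.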

[14] = Primary qHTS for inhibitors of La Crosse Virus (LACV) - induced cell death in SH-SY5Y cells (AID 1508616); conditions: SH-SY5Y LACV cytopathicity rescue, ATP luminescence, 6 d; series mostly up to 4.29 µM;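 further: top concentration of the series differs between compounds; higher means more rescue of cells from virus-induced death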
Outline: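 Rescue of virus-induced death was read as ATPLite luminescence after 6 days at 37C, scaled between DMSO wells with LACV and without virus. Cells were SH-SY5Y, 6000/well, infected at 0.01 MOI after compound addition.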

[15] = qHTS for inhibitors of Rabies Virus screened against the NCATS CANVASS Library (AID 1347402; calls by dose curve); conditions: Rabies virus infection cell assay; series mostly up to 45.9 µM
[16] = Counterscreen qHTS for small molecule stabilizers of the endoplasmic reticulum resident proteome: GLuc-NoTag assay (AID 1508627); conditions: Gaussia luciferase NoTag secretion counterscreen, luminescence, thapsigargin 100 nM for final 4 h; series mostly up to 76.4 µM
Outline: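 Secreted GLuc lacking the SERCaMP modification is measured in SH-SY5Y cells exposed to compound for 19 h and then to thapsigargin (100 nM, 4 h) to deplete ER calcium; hits retested at 11 concentrations, up to 76.6 uM.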

[17] = Confirmatory qHTS for small molecule stabilizers of the endoplasmic reticulum resident proteome: Secreted ER Calcium Modulated Protein (SERCaMP) assay (AID 1508628); conditions: SERCaMP secreted luciferase ER calcium/proteostasis reporter; series mostly up to 76.3 µM; further: nearly all actives have a fitted effect of over 40% in size
Outline: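 Reporter secretion upon ER calcium depletion (100 nM thapsigargin, 4 h, 37C) is measured as medium luminescence with coelenterazine, after 16 h compound pretreatment of SH-SY5Y-GLuc-SERCaMP cells; primary at three concentrations up to 38.3 uM, follow-up at 11 (up to 76.6 uM).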

Measured: Potency

Chain of Protein phosphatase 1D (Homo sapiens) (O15297 whole entry, looked up): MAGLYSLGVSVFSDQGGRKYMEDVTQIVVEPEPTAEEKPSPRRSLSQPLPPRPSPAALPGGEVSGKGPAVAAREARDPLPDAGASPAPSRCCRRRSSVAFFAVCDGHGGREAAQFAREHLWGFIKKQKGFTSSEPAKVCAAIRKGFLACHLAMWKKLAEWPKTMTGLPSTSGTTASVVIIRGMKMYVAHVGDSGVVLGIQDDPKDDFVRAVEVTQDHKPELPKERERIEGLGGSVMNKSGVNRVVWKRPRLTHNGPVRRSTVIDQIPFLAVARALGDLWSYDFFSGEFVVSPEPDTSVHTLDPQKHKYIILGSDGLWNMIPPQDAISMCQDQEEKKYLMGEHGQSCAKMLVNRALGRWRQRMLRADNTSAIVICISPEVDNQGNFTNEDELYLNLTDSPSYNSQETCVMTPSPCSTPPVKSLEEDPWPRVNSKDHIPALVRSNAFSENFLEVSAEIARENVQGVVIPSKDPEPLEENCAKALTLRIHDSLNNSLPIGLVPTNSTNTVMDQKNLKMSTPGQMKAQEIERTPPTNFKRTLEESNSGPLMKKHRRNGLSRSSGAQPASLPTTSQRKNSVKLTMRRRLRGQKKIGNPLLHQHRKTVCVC
Chain of Single-stranded DNA cytosine deaminase (Homo sapiens) (Q9GZX7 whole entry, looked up): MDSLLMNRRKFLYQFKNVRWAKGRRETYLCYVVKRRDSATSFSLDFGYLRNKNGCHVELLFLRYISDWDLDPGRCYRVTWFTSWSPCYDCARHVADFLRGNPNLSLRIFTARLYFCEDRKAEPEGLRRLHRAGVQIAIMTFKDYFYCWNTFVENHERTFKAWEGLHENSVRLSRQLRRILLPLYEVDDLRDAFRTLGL
Chain of Calcium and integrin-binding protein 1 (Homo sapiens) (Q99828 whole entry, looked up): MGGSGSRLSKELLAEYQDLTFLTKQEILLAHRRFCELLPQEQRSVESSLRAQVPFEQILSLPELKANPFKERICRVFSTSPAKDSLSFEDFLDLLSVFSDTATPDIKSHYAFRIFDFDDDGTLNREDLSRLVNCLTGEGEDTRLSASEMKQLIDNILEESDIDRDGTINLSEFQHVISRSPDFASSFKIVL

CCC1(c2ccc(N)cc2)CCC(=O)NC1=O (centres undefined)
not listed: [14] | [15] | [16] | [17]
inactive: all other assays above

CC1(C)C(C=C(Cl)Cl)C1C(=O)OC(C#N)c1cccc(Oc2ccccc2)c1 (centres undefined)
inactive: [1] | [4] | [5] | [14]

O=c1[nH]oc2c1CCNC2
inactive: [1] | [4] | [5] | [6] | [7] | [14] | [12] | [13]

CC(C)(C)NCC(O)c1ccccc1Cl (centres undefined)
not listed: [3] | [15] | [16] | [17]
inactive: all other assays above

C[N+]1(CCF)[C@@H]2CC[C@H]1CC(OC(=O)C(O)(c1ccccc1)c1ccccc1)C2 (some centres undefined)
inactive: [1] | [4] | [5] | [9] | [10] | [11] | [14] | [13]

CCCCC/C=C\C/C=C\C/C=C\C/C=C\CCCC(=O)NCC(=O)O
inactive: [1] | [4] | [5] | [6] | [13]

c1ccc2c(c1)sc1ccccc12
inactive: [1] | [4] | [5] | [9] | [10] | [11] | [13]

C[C@]12Cc3cn[nH]c3C[C@@H]1CC[C@@H]1[C@@H]2CC[C@@]2(C)[C@H]1CC[C@]2(C)O
inactive: [1] | [3] | [4] | [5] | [13]

C[C@@H]1O[C@@H](OC[C@H]2O[C@@H](Oc3c(-c4ccc(O)c(O)c4)oc4cc(O)cc(O)c4c3=O)[C@H](O)[C@@H](O)[C@@H]2O)[C@H](O)[C@H](O)[C@H]1O
inactive: [15] | [8] | [9] | [10] | [11]

COC(=O)[C@@H]1[C@H]2C[C@H]3c4[nH]c5ccccc5c4CCN3C[C@@H]2CC[C@@H]1O
inactive: [15] | [8] | [9] | [10] | [11]

CN1CCC[C@@H]1c1cccnc1
inactive: [15] | [8] | [9] | [10] | [11]

CC(C)N(CCC(C(N)=O)(c1ccccc1)c1ccccn1)C(C)C (centres undefined)
not listed: [3] | [5] | [8] | [15] | [16] | [17]
inactive: all other assays above

CCCCCCCCCC(=O)O[C@H]1CC[C@H]2[C@@H]3CCC4=CC(=O)CC[C@@H]4[C@H]3CC[C@]12C
inactive: [1] | [4] | [5] | [14] | [13]

CCC(CC)(CNC(=O)CCCO)c1cccc(OC)c1
inactive: [1] | [4] | [9] | [10] | [14] | [13]

COc1ccc2c3c1O[C@H]1[C@H](O)CC[C@H]4[C@@H](C2)N(C)CC[C@@]341
inactive: [1] | [4] | [14] | [13]

O=C(N/N=C/c1ccc([N+](=O)[O-])o1)c1cc([N+](=O)[O-])cc([N+](=O)[O-])c1O
inactive: [1] | [14] | [13]

c1ccc(CN2CCNCC2)cc1
inactive: [1] | [4] | [13]

CCN[C@H](C)Cc1cccc(C(F)(F)F)c1
inactive: [1] | [4] | [14] | [13]

CCCOC(=O)c1cncn1C(C)c1ccccc1 (centres undefined)
inactive: [1] | [4] | [5] | [13]

COC1CC(=C(c2cccs2)c2cccs2)C[N+](C)(C)C1 (centres undefined)
inactive: [1] | [4] | [8] | [9] | [10] | [11] | [14] | [13]

CCN(CC)CCc1c[nH]c2ccccc12
inactive: [1] | [4] | [5] | [14] | [13]

CC(Cc1ccccc1)N(C)Cc1ccco1 (centres undefined)
inactive: [1] | [4] | [5] | [13]

C[C@]12CC[C@@H]3c4ccc(OC(=O)N(CCCl)CCCl)cc4CC[C@H]3[C@@H]1CC[C@@H]2O
inactive: [1] | [4] | [8] | [9] | [10] | [11] | [14]

Nc1ccccc1
inactive: [1] | [4] | [8] | [9] | [10] | [11] | [14] | [13]

NNc1ccccc1
inactive: [1] | [4] | [5] | [13] | [16] | [17]

C[C@]12CCC(=O)C=C1CC[C@@H]1[C@H]3CC[C@](C)(O)[C@@]3(C)CC[C@@H]12
inactive: [1] | [4] | [5] | [14] | [13]

C=CCC1([C@H](C)CCC)C(=O)NC(=O)NC1=O
inactive: [1] | [4] | [5] | [14] | [13]

CCC(C)C(C)(COC(N)=O)COC(N)=O (centres undefined)
inactive: [1] | [4] | [8] | [9] | [10] | [11] | [13]

CN1CCC(O)(c2ccc(F)cc2)C(C(=O)c2ccc(F)cc2)C1 (centres undefined)
inactive: [1] | [4] | [5] | [14] | [13]

COC(=O)C(Cl)C(=O)OC
inactive: [1] | [4] | [5] | [14] | [13]

CC(=O)NC1CCSC1=O (centres undefined)
inactive: [1] | [4] | [5] | [14] | [13]

CC(C)=CC1C(C(=O)OCN2C(=O)C3=C(CCCC3)C2=O)C1(C)C (centres undefined)
inactive: [1] | [4] | [5] | [13]

O=C1c2ccccc2C(=O)C1C(=O)C(c1ccccc1)c1ccccc1
inactive: [1] | [13]
